{
  "source": "PubChem BioAssay AID1851",
  "about": "(National Center for Advancing Translational Sciences (NCATS), 2009)",
  "note": "Values joined by “and” are separate entries in the source; they are usually repeats but may differ in a detail not shown here. Equal entries are not always repeated. In all, about 16,000 compounds went through this assay and about 5,100 (32%) were called active. About 25% were inconclusive and are not listed. The list shows a part of the results. Values without a mark were called inactive. Calls come from the whole dose curve; as a rule, active = well fitted curve in the direction sought with a large enough effect; inconclusive = small, poorly fitted or top-dose-only effect, or effect the other way; inactive = no such curve, though single readings can be large or run the other way. % is set by controls: 0 for no effect and ±100 for the full control effect.",
  "data": [
    {"molecular_target": "Cytochrome P450 3A4 (Homo sapiens) (UniProt P08684)", "sequence (P08684 whole entry, looked up)": "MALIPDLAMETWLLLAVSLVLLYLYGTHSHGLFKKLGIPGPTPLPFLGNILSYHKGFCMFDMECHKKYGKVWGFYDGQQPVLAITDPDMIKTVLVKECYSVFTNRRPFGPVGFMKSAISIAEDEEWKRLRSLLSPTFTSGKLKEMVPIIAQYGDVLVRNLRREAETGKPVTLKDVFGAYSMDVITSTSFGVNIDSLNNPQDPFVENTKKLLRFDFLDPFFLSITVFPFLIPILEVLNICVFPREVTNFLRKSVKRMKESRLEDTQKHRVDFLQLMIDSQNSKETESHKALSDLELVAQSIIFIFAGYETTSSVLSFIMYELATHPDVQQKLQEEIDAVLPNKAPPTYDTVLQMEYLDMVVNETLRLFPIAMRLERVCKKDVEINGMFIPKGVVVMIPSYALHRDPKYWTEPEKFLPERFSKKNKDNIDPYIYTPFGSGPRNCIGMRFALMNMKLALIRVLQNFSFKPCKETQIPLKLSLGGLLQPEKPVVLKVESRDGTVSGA", "test": "Cytochrome panel assay with activity outcomes", "settings": "recombinant CYP, pro-luciferin dealkylation, luminescence, p450-cyp3a4; series mostly up to 57.1 µM; activity, negative = inhibition: at the top concentration", "values": [
      {"smiles": "O=C(O)[C@H]1CCCNC1", "activity, negative = inhibition": "-8.58%"},
      {"smiles": "C#CCSc1nnc(-c2cc3c(C(F)(F)F)nn(C)c3s2)n1C", "AC50": "7.94 µM (active)"},
      {"smiles": "CCOC(=O)C(NC(C)=O)C(=O)O", "note": "(centres undefined)", "activity, negative = inhibition": "1.64%"},
      {"smiles": "CC(=O)c1c(O)cc(=O)n(-c2ccccc2)c1-c1ccc(C)cc1", "activity, negative = inhibition": "-6.63%"},
      {"smiles": "Cc1cc(N2C(=O)C(O)=C(C(=O)c3ccco3)C2c2ccc(O)cc2)no1", "note": "(centres undefined)", "activity, negative = inhibition": "-0.524%"},
      {"smiles": "CCC1C(=O)N=C(SCC(=O)Nc2ccc(C(=O)OC)cc2)NC1=O", "note": "(centres undefined)", "activity, negative = inhibition": "13.9%"},
      {"smiles": "O=C(c1ccc(N2CCCCC2)c([N+](=O)[O-])c1)N(Cc1ccccc1)c1ccccn1", "AC50": "3.55 µM (active)"},
      {"smiles": "O=c1/c(=C\\c2ccc(O)cc2)sc2n1C(c1ccccc1)C(c1ccccc1)=NN=2", "note": "(centres undefined)", "activity, negative = inhibition": "20.5% [at 0.457 µM]"},
      {"smiles": "CC(=O)N1CCN(c2nc(C)nc3sc4c(c23)CCC(C)C4)CC1", "note": "(centres undefined)", "activity, negative = inhibition": "-28.1%"},
      {"smiles": "COc1cccc(NC(=O)c2cc(-c3cccnc3)nc3c(Cl)cccc23)c1", "AC50": "2.24 µM (active)"},
      {"smiles": "O=C1c2ccccc2NC(c2ccc(Cl)cc2Cl)N1O", "note": "(centres undefined)", "activity, negative = inhibition": "-28.7%"},
      {"smiles": "Cn1nc(C(F)(F)F)c(/C=N/OC(=O)c2ccc(Cl)cc2)c1Cl", "AC50": "inactive"},
      {"smiles": "CCOC(=O)C1=C(C)C(c2ccccc2OC)NC(=S)N1", "note": "(centres undefined)", "activity, negative = inhibition": "-19.1% [at 2.29 µM]"},
      {"smiles": "COc1nc(OCCNC(C)=O)nc(N(C)C)n1", "activity, negative = inhibition": "4.84% [at 2.29 µM]"},
      {"smiles": "COc1ccc(Oc2ncc3nc(C)c(=O)n(Cc4cccs4)c3n2)cc1", "AC50": "3.16 µM (active)"},
      {"smiles": "CN1CCC[C@@H](CC2c3ccccc3Sc3ccccc32)C1", "activity, negative = inhibition": "-7.59% [at 25.6 µM]"},
      {"smiles": "COc1ccccc1-c1cncnc1NCCc1cnc[nH]1", "AC50": "0.398 µM (active)"},
      {"smiles": "Cc1ccc(S(=O)(=O)N[C@H](CN)C(=O)O)cc1", "activity, negative = inhibition": "-20.1% [at 11.4 µM]"},
      {"smiles": "COc1ccccc1NC(=O)c1nn(-c2cccc(C(F)(F)F)c2)ccc1=O", "AC50": "20 µM (active)"},
      {"smiles": "COc1ccc2[nH]cc(CCNc3cc(-c4ccoc4)ncn3)c2c1", "AC50": "10 µM (active)"},
      {"smiles": "CC(C)=CCc1c(C)nc2ccccc2c1C(=O)O", "activity, negative = inhibition": "3.07%"},
      {"smiles": "O=C(c1cccc(F)c1)N1CCC[C@@]2(CCN(Cc3ccncc3)C2)C1", "AC50": "3.16 µM (active)"},
      {"smiles": "COC(=O)c1ccc(NC(=O)C2CCCCC2C(=O)O)cc1", "note": "(centres undefined)", "activity, negative = inhibition": "7.03%"},
      {"smiles": "COc1ccc(NC(=O)N2CC[C@@]3(CCCN(C(=O)c4cc(C(F)(F)F)cc(C(F)(F)F)c4)C3)C2)cc1", "AC50": "20 µM (active)"},
      {"smiles": "Fc1ccc(Cn2c(SCc3ccc(F)c(F)c3)nnc2C(F)(F)F)cc1", "AC50": "15.8 µM (active)"},
      {"smiles": "Cc1cc(C)cc(-n2c(O)c(C=NC3CCS(=O)(=O)C3)c3ccccc3c2=O)c1", "note": "(centres undefined)", "AC50": "10 µM (active)"},
      {"smiles": "Cc1cc(C)c(NC(=O)CS(=O)CC(=O)NCCCc2ccccc2)c(C)c1", "note": "(centres undefined)", "AC50": "3.55 µM (active)"},
      {"smiles": "COC(=O)[C@@]1(Cc2ccccc2)[C@H]2c3cc(C(=O)N4CCCC4)n(Cc4ccccn4)c3C[C@H]2CN1C(=O)c1ccccc1", "AC50": "2 µM (active)"},
      {"smiles": "Nc1ccccc1Oc1ncc(C(F)(F)F)cc1Cl", "AC50": "14.1 µM (active)"},
      {"smiles": "Cc1cc(N2CCN(C)CC2)n2nc(-c3ccc(Cl)cc3)nc2n1", "activity, negative = inhibition": "-14.4% [at 11.4 µM]"},
      {"smiles": "CC(C)(C)c1[nH]nc2c1C(c1ccc(OC(=O)c3ccco3)cc1)C(C#N)=C(N)O2", "note": "(centres undefined)", "AC50": "2.24 µM (active)"},
      {"smiles": "COC(=O)C/C=C\\[C@@H](C)[C@@H](/C=N\\O[C@@H](C)c1cn([C@H](CO)Cc2ccccc2)nn1)NS(=O)(=O)c1ccc(C)cc1", "AC50": "3.98 µM (active) and 2 µM (active)"},
      {"smiles": "CCOC(=O)CN(C(=O)CCC(=O)Nc1cc(C)on1)C(C(=O)NC1CCCC1)c1cccnc1", "note": "(centres undefined)", "activity, negative = inhibition": "-13% [at 2.29 µM]"},
      {"smiles": "O=C1[C@H]2[C@H]3[C@H](O)[C@H](O)C/C(=N/OC[C@@H](O)COCc4ccco4)[C@H]3CC[C@@H]2C(=O)N1C[C@@H]1CCCO1", "activity, negative = inhibition": "-13.4% [at 11.4 µM]"},
      {"smiles": "COC(=O)c1ccc(NC(=S)N2CCN(Cc3cccc(C)c3)CC2)cc1", "AC50": "12.6 µM (active)"},
      {"smiles": "CC1CCN(C(=O)C2CCN(S(=O)(=O)c3cccc4nonc34)CC2)CC1", "activity, negative = inhibition": "-12%"},
      {"smiles": "O=C1C2CCCN2c2ccc(S(=O)(=O)N3CCOCC3)cc2N1Cc1cccc(C(F)(F)F)c1", "note": "(centres undefined)", "AC50": "15.8 µM (active)"},
      {"smiles": "C/C(=N/NC(=O)Cc1cccn1C)c1ccccc1", "activity, negative = inhibition": "-28.1%"},
      {"smiles": "CCC(=O)Nc1ccc(NC(=O)CSc2nnnn2-c2cccnc2)cc1C", "AC50": "3.55 µM (active)"},
      {"smiles": "COCCN1C(=O)C(=O)/C(=C(/O)c2cccc(OC)c2)C1c1ccc(C)o1", "note": "(centres undefined)", "activity, negative = inhibition": "-3.3%"},
      {"smiles": "C[N+](C)(CCCOc1ccccc1)c1ccccc1", "activity, negative = inhibition": "-0.656% [at 25.6 µM]"},
      {"smiles": "CCOC(=O)c1ccc(NC(=O)C2CCCO2)cc1", "note": "(centres undefined)", "activity, negative = inhibition": "-7.73% [at 11.4 µM]"},
      {"smiles": "COc1ccc2[nH]cc(CCNc3ncnc4ccc(-c5c(C)noc5C)cc34)c2c1", "AC50": "3.16 µM (active)"},
      {"smiles": "COc1ccccc1CNc1ncncc1-c1ccccc1C(F)(F)F", "AC50": "0.0794 µM (active)"}
    ]}
  ]
}
